Shown are actives, neighbours in structure and some others; about 11% of the full set was active somewhere.
Pf growth 96h: P. falciparum growth inhibition at 96 hours; 6.9% of 320,000 active; Potency, µM (series often up to 28.7 µM), actives largely listed as inhibitors; P. falciparum luciferase reporter growth, 96 h
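P. falciparum expressing integrated firefly luciferase, in erythrocytes at 2% hematocrit, 0.05% parasitemia, incubated with compounds 96 h at 37 C, 5% CO2. Growth inhibition read as loss of luminescence; two-generation exposure targets delayed-death apicoplast inhibitors.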
Pf growth 48h: inhibits P. falciparum growth in the first generation, 48 h; P. falciparum luciferase growth in erythrocytes, 48 h; Potency, µM (series often up to 28.7 µM), most hits filed as inhibitors; 5.9% of 310,000 active
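Cell-based growth assay: transgenic P. falciparum expressing firefly luciferase, cultured in red cells within RPMI 1640 containing 0.5% w/v Albumax, 24 mM bicarbonate and gentamycin. A drop in luciferase activity indicates inhibition.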
HCV inh: HCV inhibition; Potency, µM (highest dose often 41.8 µM), hits mostly inhibitors; 3.4% of 340,000 active; Huh7.5.1 HCVcc-Cre infection, luciferase reporter, 44 h; AID 651820
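Cells (1,000/well) were plated 4 h before compound, then infected with HCVcc-Cre virus (~0.5 moi). After 44 h further culture, infection was read as luciferase luminescence following a 15 min substrate incubation at room temperature.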
NS1 inh: inhibitors of influenza NS1 protein function; Potency, µM (doses to about 46.1 µM); AID 2326; 0.4% of 270,000 active; calls by dose curve; also: actives are rising curves; nearly all actives have a fitted effect of over 50% in size
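In this qHTS, NS1 from influenza A is expressed in budding yeast, where it slows growth. Cells are switched from glucose to 2% galactose medium (pH 6.0, -URA), treated with compound, and growth recovery is read at OD600.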
Vaccinia Venus: vaccinia inhibition (Venus reporter); Vaccinia virus Venus reporter expression, fluorescence; AID 720580; 0.46% of 330,000 active; Potency, µM (titrated, usually from 36.5 µM), usual class: inhibitors; calls by dose curve; tested in A549 cells; also: nearly all actives have a fitted effect of over 30% in size
VACV mCherry inh: inhibitors of vaccinia virus infection (mCherry reporter signal); Vaccinia virus mCherry reporter infection, fluorescence; Potency, µM (titrated, usually from 36.5 µM), most hits filed as inhibitors; 0.63% of 310,000 active; calls by dose curve; tested in A549 cells; also: nearly all actives have a fitted effect of over 35% in size
Of the large screens only hits and unclear results are named; the others gave an inactive call. Unless noted, calls follow the shape of the dose curve; as a rule, active = well fitted inhibition curve with a large enough effect; inconclusive = small, poorly fitted or top-dose-only effect, or another doubt; inactive = no such curve, though single readings can be large or run the other way.

CC1=NN(C(=O)c2ccccc2C)C(O)(c2ccc(Cl)cc2)C1 (stereo not drawn)	Pf growth 96h 10µM, VACV mCherry inh inconclusive
Cc1ccc(C)c(S(=O)(=O)NC2CCSC2=O)c1 (stereo not drawn)	none (no result: NS1 inh)
Cc1ccc2c(c1)-n1c(nc3cc(C)ccc3c1=O)C(Cc1ccccc1)NC2=O (stereo not drawn)	none (no result: Pf growth 96h, Pf growth 48h, NS1 inh, Vaccinia Venus, VACV mCherry inh)
Cc1ccc(S(=O)(=O)NCC(=O)N(CC(=O)NCc2ccco2)Cc2ccco2)cc1	Pf growth 96h 13.1µM
COc1ccc2c(c1)[C@H]1[C@H](CO2)[C@H](c2ccccc2)[C@]2(C)C(=O)N(Cc3ccc(C)cc3)CC(=O)N12	HCV inh 10µM, Vaccinia Venus inconclusive (no result: Pf growth 96h, Pf growth 48h, NS1 inh)
CC1CN(C(=O)c2ccc3c(c2)OCO3)CC(C)O1 (stereo not drawn)	none (no result: Pf growth 48h)
CC(C)Cn1c(NCCN(C)C)nc2c1c(=O)[nH]c(=O)n2C	none (no result: Pf growth 96h)
Cc1ccc2oc(=O)c3cc(C(=O)N(Cc4ccccc4)C(C)C)sc3c2c1	none (no result: Pf growth 96h, Pf growth 48h, HCV inh, NS1 inh)
CN(C)c1ccc(C2CC(c3cccc(NS(C)(=O)=O)c3)=NN2C(=O)c2ccccc2)cc1 (stereo not drawn)	Pf growth 48h inconclusive
COc1ccc(C2=NN(S(=O)(=O)c3ccccc3)C(c3ccccc3)C2)cc1 (stereo not drawn)	Pf growth 96h 6.6µM, Pf growth 48h inconclusive, HCV inh inconclusive (no result: Vaccinia Venus, VACV mCherry inh)
CCC(C)c1ccc2oc(-c3ccc(NC(=O)c4ncn[nH]4)cc3)nc2c1 (stereo not drawn)	Pf growth 48h inconclusive (no result: Pf growth 96h)
FC(F)(F)c1cccc(NC(=S)Nc2ccc(Cl)c(Cl)c2)c1	Pf growth 96h 8.3µM
Cc1ccc(CSC2=Nc3sccc3C3=NC(=O)CN23)cc1	Pf growth 96h inconclusive, Pf growth 48h 12µM, HCV inh inconclusive (no result: Vaccinia Venus, VACV mCherry inh)
CCN1C(=O)[C@@H]2[C@@H](c3ccc(-c4ccc(OC)cc4)c(OC)c3)N3CCCC[C@@]3(C(=O)OC)[C@@H]2C1=O	Pf growth 96h 4.1µM, Pf growth 48h 2.9µM (no result: NS1 inh)
CCCCN(C)CCNC(=O)c1c[nH]c2ccc(S(=O)(=O)N(CC)CC)cc2c1=O	Pf growth 48h 3.7µM
COc1cc(C)c(CN2CCC(Cc3ccccc3)CC2)cc1C	Pf growth 96h inconclusive, Pf growth 48h inconclusive, HCV inh 12.6µM (no result: Vaccinia Venus, VACV mCherry inh)
O=C(COC(=O)c1cc2ccccc2cc1O)c1ccccc1	none (no result: Vaccinia Venus, VACV mCherry inh)
Cc1ccc(/C=N/Nc2cc(C)nc(N3CCOCC3)n2)cc1	none
CCOC(=O)C1CCN(c2nc3cc(OC)ccc3cc2C#N)CC1	none
Cc1ccc(C(=O)COC(=O)CNC(=O)c2cccs2)cc1	none
Oc1c(C(c2ccccn2)N2CCC(Cc3ccccc3)CC2)cc(Cl)c2cccnc12 (stereo not drawn)	Pf growth 48h 2.9µM, HCV inh 18µM, Vaccinia Venus inconclusive, VACV mCherry inh inconclusive (no result: NS1 inh)
COc1ccc(C(O)c2nc(-c3ccoc3)cs2)cc1 (stereo not drawn)	none (no result: Pf growth 96h, Pf growth 48h, HCV inh, NS1 inh)
O=C(NNC(=O)C1CC(=O)N(Cc2ccccc2)C1)c1ccc(Br)cc1 (stereo not drawn)	Pf growth 96h 2.33µM (no result: Vaccinia Venus, VACV mCherry inh)
CC(=O)c1cccc(NC(=O)c2cccn2-c2nnc(N3CCCCC3)s2)c1	none (no result: Pf growth 96h, Pf growth 48h, HCV inh, NS1 inh)
COc1ccc2nc(NC(=O)c3cccc(OCc4c(C)noc4C)c3)sc2c1	HCV inh 0.35µM, Vaccinia Venus inconclusive, VACV mCherry inh inconclusive
CCCS(=O)(=O)n1nc(-c2ccc(OC)cc2)cc1N	Pf growth 96h 10.4µM (no result: Pf growth 48h)
S=C1NC2(CCCCC2)Cc2ccccc21	Pf growth 96h 12µM, Pf growth 48h inconclusive
FC(F)(F)c1ccc2c(c1)N(CCCN1CCN(CCCl)CC1)c1ccccc1S2	Pf growth 48h 9.3µM, HCV inh inconclusive, Vaccinia Venus inconclusive (no result: Pf growth 96h, VACV mCherry inh)
Fc1ccc(-c2cc3nc(-c4ccccc4)cc(N4CCN(CCN5CCOCC5)CC4)n3n2)cc1	Pf growth 48h 1µM, HCV inh 10µM
CN1C(=S)SC(/[N+]([O-])=C/c2cccnc2)C1(C)C (stereo not drawn)	Pf growth 96h 3.7µM, NS1 inh inconclusive
CCCN1C(=O)/C(=C\c2ccncc2)SC1=Nc1ccccc1	Pf growth 96h inconclusive, Pf growth 48h 12µM, VACV mCherry inh inconclusive
CCN(C[C@H]1N[C@@](Cc2ccccc2)(C(=O)OC)[C@H]2C(=O)N(C)C(=O)[C@@H]12)S(=O)(=O)c1ccccc1	none (no result: Pf growth 96h, Pf growth 48h, NS1 inh)
O=C(NCc1nnc(SCC(=O)N2CCCc3ccccc32)n1-c1ccccc1)c1cccc2ccccc12	Pf growth 96h inconclusive, Pf growth 48h inconclusive, HCV inh inconclusive, NS1 inh inconclusive, Vaccinia Venus inconclusive
CCOc1ccc2nc(NC(=O)C3CCCN(S(=O)(=O)c4cccc5nonc45)C3)sc2c1 (stereo not drawn)	Pf growth 96h inconclusive, HCV inh inconclusive, Vaccinia Venus inconclusive, VACV mCherry inh inconclusive (no result: Pf growth 48h)
O=C(CSc1nc2c(c(=O)[nH]1)CN(Cc1ccc3c(c1)OCO3)CC2)Nc1ccc(F)cc1	none (no result: Pf growth 96h, Pf growth 48h, HCV inh, NS1 inh)
Cc1ccccc1C(=O)N1CCN(c2ncnc3c2cnn3-c2ccccc2)CC1	Pf growth 48h inconclusive, HCV inh 7.9µM (no result: Vaccinia Venus, VACV mCherry inh)
COc1ccccc1NS(=O)(=O)c1cccc(C(=O)NCC2(N(C)C)CCCCC2)c1	Pf growth 96h inconclusive (no result: NS1 inh)
CCOC(=O)c1c(S(=O)(=O)N2CCCC(C)C2)c(C)n(C)c1C (stereo not drawn)	Pf growth 96h inconclusive, Pf growth 48h inconclusive, NS1 inh inconclusive (no result: Vaccinia Venus, VACV mCherry inh)
CCN1C(=O)[C@H]2[C@@H](c3ccc(-c4ccc(F)cc4)c(OC)c3)N3CCC[C@@]3(C(=O)OC)[C@H]2C1=O	Pf growth 96h 7.4µM, Pf growth 48h 7.4µM, HCV inh 3.2µM, VACV mCherry inh inconclusive (no result: NS1 inh)
CCCCCN(C(=O)CCC(=O)OCc1ccc(C(C)(C)C)cc1)c1c(N)n(CCCC)c(=O)[nH]c1=O	Pf growth 96h 8.3µM, Pf growth 48h inconclusive, HCV inh inconclusive, Vaccinia Venus inconclusive, VACV mCherry inh inconclusive
CCOc1cc(S(=O)(=O)N2CCOCC2)ccc1F	none (no result: VACV mCherry inh)
CCCC[C@H]1COCCS(=O)(=O)N1Cc1cccc(F)c1	none
CSc1nc2nccc(-c3ccc(-c4ccccc4)cc3)n2n1	Pf growth 96h 10.4µM (no result: Pf growth 48h, VACV mCherry inh)
Cc1cccc(/C=N/Nc2cc(N3CCOCC3)nc(N3CCOCC3)n2)c1	Pf growth 96h inconclusive, Pf growth 48h inconclusive, HCV inh 6.3µM, Vaccinia Venus inconclusive, VACV mCherry inh inconclusive
CC(=O)Oc1c(C)cccc1C(=O)O	none (no result: Pf growth 96h, Pf growth 48h, HCV inh, NS1 inh)
CC(C)C[C@H](NC(=O)c1[nH]cnc1C(=O)N[C@@H](C)C(=O)OC(C)(C)C)C(=O)OC(C)(C)C	Pf growth 96h 9.3µM, Pf growth 48h 7.4µM, Vaccinia Venus inconclusive, VACV mCherry inh inconclusive
CC[C@]12c3[nH]c4cc(CCC(=O)N(C)C)ccc4c3CCN1C(=O)[C@@H](CC(=O)NCCCOC)C[C@@H]2C(=O)N1CCN(C(=O)c2ccco2)CC1	none (no result: Pf growth 96h, Pf growth 48h, NS1 inh)
COc1cc(C(=O)Nc2cccc(S(=O)(=O)N3CCCC3)c2)cc(OC)c1C	Pf growth 96h inconclusive, Pf growth 48h inconclusive, HCV inh inconclusive (no result: Vaccinia Venus, VACV mCherry inh)
CN=c1sc2ccccc2n1CC(O)COc1ccccc1 (stereo not drawn)	Pf growth 48h inconclusive
CC1(C)N=C(N)N=C(N)N1c1ccc(OCC(=O)N2CCOCC2)cc1	none (no result: Pf growth 96h, Pf growth 48h, HCV inh, NS1 inh)
O=C(CN1CCN(c2cccc(Cl)c2)CC1)NCc1ccccc1	Pf growth 96h 10µM (no result: Vaccinia Venus, VACV mCherry inh)
O=[N+]([O-])c1ccc(C(c2ccc([N+](=O)[O-])cc2)c2ccc([N+](=O)[O-])cc2)cc1	HCV inh inconclusive, VACV mCherry inh inconclusive (no result: Pf growth 96h, Pf growth 48h, NS1 inh)
c1ccc(Cc2nnc(N3CCCCC3)c3ccccc23)cc1	Pf growth 96h inconclusive (no result: NS1 inh)
O=C(Nc1ccccc1)c1nc[nH]c1C(=O)NCc1ccccc1	Pf growth 96h inconclusive, Vaccinia Venus inconclusive (no result: NS1 inh)
